Results taken from publication PMC11062922 (Nature Chemical Biology, 2023).
Read-outs that look alike come from different tables or passages of the source.

Key:
Set-up in all cases: species or system human, MV4-11 + K-562 + COLO205 + SK-N-BE2 + OVCAR-8
CDC42 = conditions: read-out: apparent Kd, compound concentrations: 100 nM and 1000 nM (sheet 'Samples'), n = 1
CLK1 = conditions: read-out: apparent Kd; compound concentrations: 100 nM and 1000 nM (sheet 'Samples'), CATDS: 4.7124029654616303E-2; n = 1
CLK4 = conditions: read-out: apparent Kd; compound concentrations: 100 nM and 1000 nM (sheet 'Samples'), CATDS: 4.6212544182609797E-2; n = 1
COX5A = conditions: read-out: apparent Kd; compound concentrations: 100 nM and 1000 nM (sheet 'Samples'), CATDS: 4.3023154041585097E-2; n = 1
CSNK1D = conditions: read-out: apparent Kd; compound concentrations: 100 nM and 1000 nM (sheet 'Samples'), CATDS: 4.2260690384559901E-2; n = 1
CSNK1E = conditions: read-out: apparent Kd; compound concentrations: 100 nM and 1000 nM (sheet 'Samples'), CATDS: 3.6484131745227702E-2; n = 1
EIF2AK1 = conditions: read-out: apparent Kd; compound concentrations: 100 nM and 1000 nM (sheet 'Samples'), CATDS: 4.9510201878617897E-2; n = 1
GAK = conditions: read-out: apparent Kd; compound concentrations: 100 nM and 1000 nM (sheet 'Samples'), CATDS: 0.41748311116987502; n = 1
IGF1R = conditions: read-out: apparent Kd; compound concentrations: 100 nM and 1000 nM (sheet 'Samples'), CATDS: 4.75175381268634E-2; n = 1
INSR = conditions: read-out: apparent Kd; compound concentrations: 100 nM and 1000 nM (sheet 'Samples'), CATDS: 6.6437205793840798E-2; n = 1
MAPK10 = conditions: read-out: apparent Kd; compound concentrations: 100 nM and 1000 nM (sheet 'Samples'), CATDS: 0.17405984899870899; n = 1
MAPK8 = conditions: read-out: apparent Kd; compound concentrations: 100 nM and 1000 nM (sheet 'Samples'), CATDS: 0.110364514010045; n = 1
MAPK9 = conditions: read-out: apparent Kd, compound concentrations: 100 nM and 1000 nM (sheet 'Samples'), n = 1
NQO2 = conditions: read-out: apparent Kd, compound concentrations: 100 nM and 1000 nM (sheet 'Samples'), n = 1
PSMC4 = conditions: read-out: apparent Kd; compound concentrations: 100 nM and 1000 nM (sheet 'Samples'), CATDS: 4.1025682332982399E-2; n = 1
PTK2B = conditions: read-out: apparent Kd; compound concentrations: 100 nM and 1000 nM (sheet 'Samples'), CATDS: 7.7838120070478606E-2; n = 1
TNK1 = conditions: read-out: apparent Kd; compound concentrations: 100 nM and 1000 nM (sheet 'Samples'), CATDS: 8.1062749446302901E-2; n = 1
TTK = conditions: read-out: apparent Kd; compound concentrations: 100 nM and 1000 nM (sheet 'Samples'), CATDS: 5.00246606430578E-2; n = 1
CDC7 = conditions: read-out: apparent Kd; compound concentrations:100 nM and 1000 nM (sheet 'Samples'); n = 1
PIK3CD = conditions: read-out: apparent Kd; compound concentrations:100 nM and 1000 nM (sheet 'Samples'); n = 1
TGFBR1 = conditions: read-out: apparent Kd; compound concentrations:100 nM and 1000 nM (sheet 'Samples'); n = 1
CDK16 = conditions: read-out: apparent Kd, compound concentrations: 100 nM and 1000 nM (sheet 'Samples'), n = 1
CDK17 = conditions: read-out: apparent Kd, compound concentrations: 100 nM and 1000 nM (sheet 'Samples'), n = 1
GSK3A = conditions: read-out: apparent Kd, compound concentrations: 100 nM and 1000 nM (sheet 'Samples'), n = 1
MDN1 = conditions: read-out: apparent Kd; compound concentrations: 100 nM and 1000 nM (sheet 'Samples'), CATDS: 0.33246338126543201; n = 1
RIOK2 = conditions: read-out: apparent Kd; compound concentrations: 100 nM and 1000 nM (sheet 'Samples'), CATDS: 0.36068630579871103; n = 1
CDK2 = conditions: read-out: apparent Kd; compound concentrations: 100 nM and 1000 nM (sheet 'Samples'), CATDS: 4.7813901315705599E-2; n = 1
CDK6 = conditions: read-out: apparent Kd; compound concentrations: 100 nM and 1000 nM (sheet 'Samples'), CATDS: 5.8978881187618598E-2; n = 1
CDK9 = conditions: read-out: apparent Kd; compound concentrations: 100 nM and 1000 nM (sheet 'Samples'), CATDS: 7.0025924153680405E-2; n = 1
CDKL5 = conditions: read-out: apparent Kd; compound concentrations: 100 nM and 1000 nM (sheet 'Samples'), CATDS: 0.107974532487744; n = 1
DYRK1A = conditions: read-out: apparent Kd; compound concentrations: 100 nM and 1000 nM (sheet 'Samples'), CATDS: 7.1113198150105694E-2; n = 1
GSK3B = conditions: read-out: apparent Kd; compound concentrations: 100 nM and 1000 nM (sheet 'Samples'), CATDS: 0.45532128509290898; n = 1
MAPK14 = conditions: read-out: apparent Kd; compound concentrations: 100 nM and 1000 nM (sheet 'Samples'), CATDS: 5.6581371759273497E-2; n = 1
MAPK7 = conditions: read-out: apparent Kd; compound concentrations: 100 nM and 1000 nM (sheet 'Samples'), CATDS: 4.4821094432651497E-2; n = 1
MELK = conditions: read-out: apparent Kd; compound concentrations: 100 nM and 1000 nM (sheet 'Samples'), CATDS: 4.5559662583992203E-2; n = 1
PRKD2 = conditions: read-out: apparent Kd; compound concentrations: 100 nM and 1000 nM (sheet 'Samples'), CATDS: 5.0441088598544299E-2; n = 1
TP53RK = conditions: read-out: apparent Kd; compound concentrations: 100 nM and 1000 nM (sheet 'Samples'), CATDS: 4.9816696124222203E-2; n = 1

CCCN1CCCC(c2ccc(Nc3nc(Nc4cc(F)ccc4C(N)=O)c4cc[nH]c4n3)c(OC)c2)C1 (stereo not shown) [GSK1173862A]
potency estimated from few doses (CDC42; CATDS: 4.3032630224219597E-2): 1230 nM | potency estimated from few doses (CLK1): 927 nM | potency estimated from few doses (CLK4): 982 nM | potency estimated from few doses (COX5A): 1230 nM | potency estimated from few doses (CSNK1D): 1310 nM | potency estimated from few doses (CSNK1E): 2340 nM | potency estimated from few doses (EIF2AK1): 805 nM | potency estimated from few doses (GAK): 17.6 nM | potency estimated from few doses (IGF1R): 905 nM | potency estimated from few doses (INSR): 391 nM | potency estimated from few doses (MAPK10): 65.2 nM | potency estimated from few doses (MAPK8): 143 nM | potency estimated from few doses (MAPK9; CATDS: 6.3911773548267894E-2): 427 nM | potency estimated from few doses (NQO2; CATDS: 4.0166930587455497E-2): 1570 nM | potency estimated from few doses (PSMC4): 1450 nM | potency estimated from few doses (PTK2B): 280 nM | potency estimated from few doses (TNK1): 257 nM | potency estimated from few doses (TTK): 783 nM

c1ccc(-c2cc(-c3c[nH]nc3-c3ccccn3)ccn2)cc1 [GW576604X]
potency estimated from few doses (CDC7): 1870 nM | potency estimated from few doses (PIK3CD): 128 nM | potency estimated from few doses (TGFBR1): 629 nM

CCN1CCC(CC(=O)Nc2n[nH]c3nc(-c4cccs4)c(Br)cc23)CC1.O=C(O)[C@H](O)[C@@H](O)C(=O)O [SB-739245-AC]
potency estimated from few doses (CDK16; CATDS: 0.32554244195376097): 802 nM | potency estimated from few doses (CDK17; CATDS: 0.31469055739513202): 861 nM | potency estimated from few doses (GSK3A; CATDS: 0.36357302595777402): 647 nM

Cn1cc(C2=C(c3cccc4ccccc34)C(=O)NC2=O)c2ccccc21 [RO0317253-000]
potency estimated from few doses (CDC42; CATDS: 0.310592027425942): 2180 nM | potency estimated from few doses (MDN1): 1890 nM | potency estimated from few doses (RIOK2): 1620 nM

CCC(NN(C)C)=C1C(=O)Nc2ccc(C(C)=O)cc21 [BI00036838]
potency estimated from few doses (CDK16; CATDS: 6.3187514520784194E-2): 753 nM | potency estimated from few doses (CDK17; CATDS: 5.2851487986603697E-2): 1210 nM | potency estimated from few doses (CDK2): 1640 nM | potency estimated from few doses (CDK6): 895 nM | potency estimated from few doses (CDK9): 590 nM | potency estimated from few doses (CDKL5): 233 nM | potency estimated from few doses (DYRK1A): 569 nM | potency estimated from few doses (GSK3A; CATDS: 0.31666625502072798): 27.3 nM | potency estimated from few doses (GSK3B): 15 nM | potency estimated from few doses (MAPK14): 999 nM | potency estimated from few doses (MAPK7): 2060 nM | potency estimated from few doses (MAPK9; CATDS: 4.6942214024324101E-2): 1750 nM | potency estimated from few doses (MELK): 1940 nM | potency estimated from few doses (NQO2; CATDS: 5.78366102928662E-2): 942 nM | potency estimated from few doses (PRKD2): 1390 nM | potency estimated from few doses (TP53RK): 1440 nM
